In PubChem BioAssay AID1053143 (Broad Institute, 2014):
About 120 (3.5%) of roughly 3,400 compounds were called active. How the calls were made is not given here. Not all results are given here. Entries with a potency or affinity are not part of this list.

Assay: viability loss in HepG2 hepatoma cells – cell-based, ATP luminescence, cherry-pick, activator set 2, cytotoxicity control, dose response (AID 1053143)
Conditions: CellTiter-Glo ATP luminescence, 72 h; series mostly up to 26 µM

| SMILES | activity change, negative = cytotoxicity |
| --- | --- |
| O=C(NC(=O)c1ccccc1)Nc1ccccc1 | inactive |
| CCCC(=O)Nc1ccc(C#Cc2ccccc2)cc1 | inactive |
| Cc1ccc(NC(=O)c2ccc(OC(=O)c3cc4ccccc4o3)cc2)cc1 | inactive |
| CCOC(=O)C1=C(C)NC(=O)C(C(N)=O)C1c1ccccc1 (stereo not drawn) | inactive |
| O=C(NC1CC1)C1Nc2ccc(OC(F)(F)F)cc2C2C=CCC12 (stereo not drawn) | inactive |
| O=C(Nc1ccc2c(c1)nc1n2CCOC1)c1ccccc1 | inactive |
| COc1cccc(NC(=O)c2cccc(Cl)c2)c1 | inactive |
| O=C(Nc1nc2ccccc2[nH]1)c1cccc(Cl)c1 | inactive |
| COc1ccc2cc3cc(C(=O)N4CCCCC4C)oc3nc2c1 (stereo not drawn) | inactive |
| Cc1nn(Cc2ccccc2)c(Cl)c1C(=O)NCCc1ccccc1 | inactive |
| CCCn1cnc2cc(NC(=O)c3cccs3)ccc21 | inactive |
| COc1cccc2oc3cc(C#Cc4ccccn4)ccc3c(=O)c12 | inactive |
| O=c1c2ccccc2oc2cc(C#Cc3ccccn3)ccc12 | inactive |
| O=[N+]([O-])c1cc(Cl)ccc1-c1nc(-c2ccccc2)no1 | inactive |
| Fc1ccc(-c2cn3cc(C(F)(F)F)cc(Cl)c3n2)cc1 | inactive |
| O=C(CCCCn1c(=O)[nH]c2ccsc2c1=O)NCCc1ccccc1 | inactive |
| C[C@@H]1ON(C)[C@H]2C[C@H]3c4cc(-c5cc6ccccc6o5)ccc4CCN3C[C@@H]12 | inactive |
| COc1cccc(/C=N/NC(=O)c2ccoc2C)c1 | inactive |
| Cc1occc1C(=O)N/N=C/c1ccc(OCc2ccccc2)cc1 | inactive |
| O=C(NN=Cc1ccc2c(c1)OCO2)c1ccccc1 | inactive |
| O=C(N/N=C/c1ccc2c(c1)OCO2)c1ccc(Br)o1 | inactive |
| O=C(CSc1nnc(-c2ccncc2)o1)Nc1cc(F)ccc1F | inactive |
| CN(C)c1ccc(-c2ccccc2)nn1 | inactive |
| CCC(=O)NC1=C(Nc2ccc(N)cc2)C(=O)c2ccccc2C1=O | inactive |
| CCc1ccc(NCc2nc3ccccc3c(=O)[nH]2)cc1 | inactive |
| COCC(=O)OCc1cc2cccc(C)c2[nH]c1=O | inactive |

| SMILES | activity change, negative = cytotoxicity |
| --- | --- |
| Cc1ccc(N2CC(C(=O)Nc3ccc4c(c3)OCCO4)CC2=O)cc1 (stereo not drawn) | inactive |
| Cc1cc(C(=O)NC2CCCCCCC2)ccc1[N+](=O)[O-] | inactive |
| O=C(CN1CCOCC1)Nc1ccc(C2CCCCC2)cc1 | inactive |
| COc1ccc2nc(-c3ccccc3)[nH]c2c1 | inactive |
| COc1ccc(/C=C/C(=O)c2ccccc2)c(OC)c1 | inactive |
| Cc1ccc(NC(=O)c2ccc(OCC3CCCO3)cc2)cc1Cl (stereo not drawn) | inactive |
| O=C(NC1=NCCS1)c1ccc(OCC2CCCO2)cc1 (stereo not drawn) | inactive |
| Cc1cc(NC(=O)c2ccc3nccnc3c2)ccc1Br | inactive |
| Cc1ccnc(NC(=O)c2ccc(S(=O)(=O)N3CCC(C)CC3)cc2)c1 | inactive |
| COc1cc(Cl)ccc1OCc1cc(C(=O)NC(C)Cc2cnccn2)no1 (stereo not drawn) | inactive |
| Cc1ccc(NC(=O)Nc2cccc(C)n2)c(C)c1 | inactive |
| Oc1cccc(Nc2nc(O)c(/C=C3\C=Nc4ccccc43)s2)c1 | inactive |
| COc1ccc(-c2csc(N(CC3CCCO3)C(=O)c3ccc(C)cc3)n2)cc1 (stereo not drawn) | inactive |
| CC(C)CN1CCC(=O)N(CCSc2ccccc2)CC1 | inactive |
| O=[N+]([O-])c1ccc(NN=Cc2ccc(O)cc2)nc1 | inactive |
| Clc1ccc(/C=N/Nc2ccccn2)cc1 | inactive |
| COc1ccc(N2CCN(c3ccc(NC(=O)/C=C\C(=O)O)cc3)CC2)cc1 | inactive |
| COC(=O)c1sc(-c2ccc(C(C)(C)C)cc2)cc1NC(=O)c1ccccc1C(=O)O | inactive |
| CC1CCC(C(C)C)C(=O)/C1=C/c1ccc(N)cc1 (stereo not drawn) | inactive |
| Cn1c(=NN=Cc2ccccc2OCCO)sc2ccccc21 | inactive |
| COc1ccc(-c2cn(Cc3ccc(C(N)=O)cc3)c(-c3ccncc3)n2)cc1 | inactive |
| COc1ncccc1-c1nnn(-c2ccc(C)cc2)n1 | inactive |
| COc1ncccc1-c1nnn(-c2ccccc2)n1 | inactive |
| CCCCn1c(SCC2CCCCO2)nc2cc(S(N)(=O)=O)ccc21 (stereo not drawn) | inactive |
| O=C(Cn1nnc2ccccc21)c1ccc(Cl)cc1 | inactive |
| c1ccc(-n2ncc3c(NCCN4CCOCC4)ncnc32)cc1 | inactive |

| SMILES | activity change, negative = cytotoxicity |
| --- | --- |
| Cn1c(=O)c(C(=O)NCC2CCCO2)c(O)c2ccccc21 (stereo not drawn) | inactive |
| COc1ccccc1C(=O)Nc1nnc(SCC(=O)NCC2CCCO2)s1 (stereo not drawn) | inactive |
| CC1(c2ccccn2)Nc2ccccc2-c2nc3ccccc3n21 (stereo not drawn) | inactive |
| NC(=O)c1ccccc1NC(=O)/C=C/c1ccccc1 | inactive |
| O=C(Nc1nccs1)c1ccc(-c2ccc(F)cc2)o1 | inactive |
| COC(=O)c1c(NC(=O)c2ccc(C)o2)sc2c1CCCCC2 | inactive |
| Cc1cccc(Cc2cnc(NC(=O)c3ccc(C)o3)s2)c1 | inactive |
| Cc1ccc(C(=O)Nc2nc3c(s2)CCCC3)o1 | inactive |
| CCCCN(C(=O)Cc1cccs1)c1nnc(-c2cccnc2)s1 | inactive |
| O=C(NCCc1ccc(Cl)cc1)c1ccc2c(c1)OCO2 | inactive |
| Cc1cccc(OCC(=O)Nc2nccs2)c1C | inactive |
| CC(C)(C)NC(=O)Nc1ccc(Br)cc1 | inactive |
| O=C1c2ccncc2C(=O)N1CNc1ccc(Cl)cc1 | inactive |
| O=C(Cc1nc2ccccc2[nH]c1=O)c1ccc(Cl)cc1 | inactive |
| O=C(O)c1ccc(/C=C(\c2nc3ccccc3[nH]2)c2nc3ccccc3s2)cc1 | inactive |
| CCc1cc(C(=O)COc2ccc(F)cc2)c(O)cc1O | inactive |
| CN(C)c1ccnc2sc(C(=O)c3ccccc3)c(N)c12 | inactive |
| CC1(C)Cc2c(c(N3CCOCC3)nc3sc(C(=O)Nc4ccccc4)c(N)c23)CO1 | inactive |
| CCCCN1CCc2c([nH]c3ccc(C)cc23)C1=O | inactive |
| O=C1CCC(c2ccccc2)c2ccccc21 (stereo not drawn) | inactive |
| O=C(Nc1ccc2ccccc2c1)c1ccc(Cl)cc1Cl | inactive |
| Cn1ccc(NC(=O)c2ccc(Cl)cc2Cl)n1 | inactive |
| O=C(NCCO)c1ccc2c3n(nc2c1)-c1ccc(Cl)cc1CO3 | inactive |
| CN(C)CCN1C(=O)C(=O)/C(=C(/O)c2ccc3c(c2)OCCO3)C1c1ccccn1 (stereo not drawn) | inactive |
| COc1cccc(/C=C/C(=O)NNC(=O)c2ccccc2)c1OC | inactive |
| CSc1nc(Cl)cc(Nc2ccc(O)cc2)n1 | inactive |
